Reference: PubChem BioAssay
The source made the active and inactive calls.

How the values were obtained:
Albumin (Bos taurus) = Albumin (Bos taurus) (UniProt P02769); assay: compounds binding labelled BSA control protein – biochemical, small-molecule microarray, Alexa647 label, 635/667 nm fluorescence, artefact control for SMM control protein annotation, profiling panel (AID 1118); settings: BSA-A647 binding, fluorescence 635 nm, higher = more signal;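 note: score merges 667 nm emission intensity and signal-to-noise per printed compound spot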
Albumin (Bos taurus), sequence (P02769 whole entry, looked up): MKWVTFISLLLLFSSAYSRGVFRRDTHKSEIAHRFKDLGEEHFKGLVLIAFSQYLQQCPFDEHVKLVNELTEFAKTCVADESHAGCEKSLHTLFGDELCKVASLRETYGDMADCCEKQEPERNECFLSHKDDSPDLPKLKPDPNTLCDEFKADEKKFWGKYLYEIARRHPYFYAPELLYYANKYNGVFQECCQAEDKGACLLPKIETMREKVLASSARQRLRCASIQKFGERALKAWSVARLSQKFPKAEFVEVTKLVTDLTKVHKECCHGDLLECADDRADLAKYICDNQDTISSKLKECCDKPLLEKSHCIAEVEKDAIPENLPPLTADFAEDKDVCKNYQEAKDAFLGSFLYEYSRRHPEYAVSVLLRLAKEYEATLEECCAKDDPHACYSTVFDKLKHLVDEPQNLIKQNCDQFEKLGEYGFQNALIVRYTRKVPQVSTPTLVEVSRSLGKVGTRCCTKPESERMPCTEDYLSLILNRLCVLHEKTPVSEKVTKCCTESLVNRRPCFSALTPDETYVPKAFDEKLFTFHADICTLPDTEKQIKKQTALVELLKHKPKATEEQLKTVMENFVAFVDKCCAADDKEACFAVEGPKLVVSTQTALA

[1] = probe aXIP binding to arrayed compounds – biochemical, NeuroSMM set, 635/667 nm fluorescence, primary screen (AID 1119); settings: small-molecule microarray, higher = more signal, called active from +8 up or from −8 down;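 note: probe is the protein aXip251-270 applied at 1 µg/mL to compound-printed slides; binding of probe to printed compounds measured as 667 nm fluorescence plus signal to noise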
[2] = probe aNOTCH3 binding on compound microarray – biochemical, small-molecule microarray, 635/667 nm fluorescence, primary screen (AID 1120); settings: higher = more signal;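 note: probe is a biotin-tagged antibody raised against NOTCH3 rather than NOTCH3 protein; score merges spot fluorescence near 667 nm with spot signal to noise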
[3] = probe aNOTCH2 binding on compound microarray – biochemical, small-molecule microarray, 635/667 nm fluorescence, primary screen (AID 1121); settings: higher = more signal;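 note: score merges feature fluorescence read at 667 nm with its signal to noise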
[4] = target: Carbonic anhydrase 2 (Homo sapiens) (UniProt P00918); assay: compounds binding carbonic anhydrase 2 – biochemical, small-molecule microarray, Alexa647-labelled CAII, profiling panel (AID 1122); settings: CAII-A647 binding fluorescence, higher = more signal
[5] = COS7 lysate on small-molecule microarray, probe aHis, 635 nm (AID 1123); settings: COS7 cell lysate, fluorescence, higher = more signal;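 note: z-score combines 667nm fluorescence intensity with signal-to-noise per printed compound spot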
[6] = probe aLAP1 signal on lysate-treated microarray – cell lysate, small-molecule microarray, COS7 lysate, primary screen (AID 1124); settings: probe aLAP1, fluorescence, higher = more signal;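 note: lysate comes from COS7 cells expressing LAP1 and is applied at 0.3 µg/mL; score merges spot fluorescence near 667 nm with signal-to-noise over triplicate slides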
Sam68 (KHDRBS1) = assay: compounds binding KHDRBS1 protein – biochemical, small-molecule microarray, 635 nm fluorescence, primary screen (AID 1125); settings: higher = more signal;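 note: score merges 667 nm channel intensity with signal to noise over triplicate slides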
[7] = tested on: Chordin-like protein 2 (CHRDL2); assay: compounds binding chordin-like 2 – biochemical, small-molecule microarray, 635 nm fluorescence, primary screen (AID 1126); settings: fluorescence 635 nm, higher = more signal;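 note: printed compound slides probed with Chrdl2 protein at 4 µg/mL for 1 h at 4 C; score merges 667 nm emission intensity with signal to noise over three replicate slides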
[8] = target: Concanavalin-A (Canavalia ensiformis) (UniProt P02866); assay: compounds binding concanavalin A lectin – biochemical, small-molecule microarray, Alexa647 label, 635 nm, artefact control for SMM control protein annotation, primary screen (AID 1127); settings: ConA-A647 binding fluorescence, higher = more signal;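 note: z combines 667 nm emission intensity with signal-to-noise across three replicate slides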
Concanavalin-A (Canavalia ensiformis), sequence (P02866 whole entry, looked up): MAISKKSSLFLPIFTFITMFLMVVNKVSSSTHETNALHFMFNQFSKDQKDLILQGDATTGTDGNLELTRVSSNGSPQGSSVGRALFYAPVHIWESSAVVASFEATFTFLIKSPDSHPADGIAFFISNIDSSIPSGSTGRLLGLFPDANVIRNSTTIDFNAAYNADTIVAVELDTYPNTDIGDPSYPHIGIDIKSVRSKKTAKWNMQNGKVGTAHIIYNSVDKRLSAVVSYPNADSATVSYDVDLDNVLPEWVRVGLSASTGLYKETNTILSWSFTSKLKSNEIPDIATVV

[9] = compounds binding Alexa647 anti-His antibody – biochemical, small-molecule microarray, 635 nm fluorescence, artefact control for SMM control protein annotation, primary screen (AID 1128); settings: higher = more signal;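 note: score merges feature fluorescence with signal-to-noise for each printed compound spot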
[10] = tested on: Human papillomavirus type 1a E7 protein (residues 1-88); assay: HPV1a E7 small-molecule binders, primary screen, biochemical, small-molecule microarray, residues 1-88, 635 nm (AID 1129); settings: small-molecule microarray binding, fluorescence 635 nm; higher = more signal
[11] = target: Focal adhesion kinase 1 (Homo sapiens) (UniProt Q05397); assay: PTK2 protein binding on printed compound slides – biochemical, small-molecule microarray, 635/667 nm fluorescence, BSA, DTT, primary screen (AID 1130); settings: 635 nm fluorescence, higher = more signal;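 note: composite of spot emission at 667 nm and signal to noise over triplicate slides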
Focal adhesion kinase 1 (Homo sapiens), sequence (Q05397 whole entry, looked up): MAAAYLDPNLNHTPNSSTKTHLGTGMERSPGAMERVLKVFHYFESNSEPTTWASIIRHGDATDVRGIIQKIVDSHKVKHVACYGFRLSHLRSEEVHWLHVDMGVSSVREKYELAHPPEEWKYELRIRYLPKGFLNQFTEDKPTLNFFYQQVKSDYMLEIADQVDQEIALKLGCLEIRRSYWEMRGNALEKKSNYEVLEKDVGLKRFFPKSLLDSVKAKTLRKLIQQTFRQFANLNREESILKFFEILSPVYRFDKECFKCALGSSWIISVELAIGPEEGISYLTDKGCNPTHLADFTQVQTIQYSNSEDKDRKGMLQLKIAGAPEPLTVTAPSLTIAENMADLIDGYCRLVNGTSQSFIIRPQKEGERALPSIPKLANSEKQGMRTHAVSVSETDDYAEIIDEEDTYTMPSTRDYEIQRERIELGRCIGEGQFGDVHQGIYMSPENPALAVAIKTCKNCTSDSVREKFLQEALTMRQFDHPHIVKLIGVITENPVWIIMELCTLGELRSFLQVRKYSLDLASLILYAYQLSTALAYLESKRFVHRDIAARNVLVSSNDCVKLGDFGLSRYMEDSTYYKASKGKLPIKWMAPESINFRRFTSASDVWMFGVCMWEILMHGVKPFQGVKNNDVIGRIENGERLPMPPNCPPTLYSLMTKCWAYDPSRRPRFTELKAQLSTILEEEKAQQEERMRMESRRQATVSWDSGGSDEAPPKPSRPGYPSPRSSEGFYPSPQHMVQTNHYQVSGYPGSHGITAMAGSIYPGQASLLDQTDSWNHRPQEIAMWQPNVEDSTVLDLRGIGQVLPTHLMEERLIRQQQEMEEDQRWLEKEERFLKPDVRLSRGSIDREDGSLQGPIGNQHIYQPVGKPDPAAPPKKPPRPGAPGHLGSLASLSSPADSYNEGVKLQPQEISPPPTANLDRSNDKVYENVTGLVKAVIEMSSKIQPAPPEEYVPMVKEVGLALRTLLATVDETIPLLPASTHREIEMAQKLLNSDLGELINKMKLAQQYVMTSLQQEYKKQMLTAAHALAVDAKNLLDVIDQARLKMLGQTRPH

[12] = tested on: Fibrinogen (Alexa647-labelled); assay: Alexa647-fibrinogen binding to printed small molecules – biochemical, small-molecule microarray, 635/667 nm fluorescence, artefact control for SMM control-protein annotation, profiling panel (AID 1131); settings: fibrinogen-A647 binding fluorescence, higher = more signal;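 note: z-score merges 667 nm fluorescence with per-spot signal-to-noise over triplicate slides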
[13] = target: Follistatin (Homo sapiens) (UniProt P19883); assay: FST protein binding to printed compounds – biochemical, small-molecule microarray, 635/667 nm fluorescence, primary screen (AID 1132); settings: 635 nm fluorescence, higher = more signal
Follistatin (Homo sapiens), sequence (P19883 whole entry, looked up): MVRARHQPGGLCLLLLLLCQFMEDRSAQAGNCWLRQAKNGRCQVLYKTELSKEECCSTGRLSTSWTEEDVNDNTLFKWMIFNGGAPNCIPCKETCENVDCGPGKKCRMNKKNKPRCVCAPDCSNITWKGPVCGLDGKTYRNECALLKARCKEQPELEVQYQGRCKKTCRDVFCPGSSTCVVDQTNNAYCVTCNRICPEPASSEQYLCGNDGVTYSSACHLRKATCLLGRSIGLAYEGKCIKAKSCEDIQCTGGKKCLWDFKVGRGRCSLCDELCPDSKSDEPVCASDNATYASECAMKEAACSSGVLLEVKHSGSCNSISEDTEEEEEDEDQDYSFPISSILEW

[14] = target: Fibroblast growth factor 2 (Homo sapiens) (UniProt P09038); assay: basic fibroblast growth factor binding to printed compounds – biochemical, small-molecule microarray, 635/667 nm fluorescence, primary screen (AID 1133); settings: FGF2, fluorescence 635/667, higher = more signal
Fibroblast growth factor 2 (Homo sapiens), sequence (P09038 whole entry, looked up): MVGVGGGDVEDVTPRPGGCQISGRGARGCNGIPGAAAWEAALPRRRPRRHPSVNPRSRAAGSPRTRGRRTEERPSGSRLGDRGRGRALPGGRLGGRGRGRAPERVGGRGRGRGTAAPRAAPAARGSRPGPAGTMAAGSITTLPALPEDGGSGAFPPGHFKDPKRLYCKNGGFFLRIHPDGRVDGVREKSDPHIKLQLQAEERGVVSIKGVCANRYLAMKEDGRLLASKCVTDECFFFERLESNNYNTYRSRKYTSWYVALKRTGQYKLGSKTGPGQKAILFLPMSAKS

[15] = JC-1 mitochondrial potential readout, lung cancer cells – cell-based, A549, JC-1 fluorescence, basal, 24 h, 100 nL, profiling panel (AID 1138); settings: higher = more signal;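 note: A549 lung adenocarcinoma cells under basal conditions with no added stimulus; test concentration not given here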
Lefty1 = Lefty1 protein binding to printed compounds – biochemical, small-molecule microarray, 635/667 nm fluorescence, primary screen (AID 1139); settings: fluorescence 635/667, higher = more signal
[16] = tested on: wheat germ agglutinin (Triticum aestivum), Alexa647-labelled; assay: Alexa647-WGA lectin binding to printed small molecules – biochemical, small-molecule microarray, 635/667 nm fluorescence, artefact control for SMM control-protein annotation, profiling panel (AID 1140); settings: WGA-A647 binding, 635 nm fluorescence, higher = more signal;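 note: score merges 667 nm feature emission with signal to noise over triplicate slides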
[17] = target: Luciferin 4-monooxygenase (Photinus pyralis) (UniProt P08659); assay: inhibition of purified Photinus pyralis luciferase – biochemical, luminescence, purified enzyme, 2006 set, primary screen (AID 1141); settings: purified firefly luciferase, SteadyGlo luminescence, 30 min; higher = more signal, called active from +8 up or from −8 down;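 note: cell-free assay with purified firefly luciferase at 100 ng per well in PBS; test concentration not given here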
Luciferin 4-monooxygenase (Photinus pyralis), sequence (P08659 whole entry, looked up): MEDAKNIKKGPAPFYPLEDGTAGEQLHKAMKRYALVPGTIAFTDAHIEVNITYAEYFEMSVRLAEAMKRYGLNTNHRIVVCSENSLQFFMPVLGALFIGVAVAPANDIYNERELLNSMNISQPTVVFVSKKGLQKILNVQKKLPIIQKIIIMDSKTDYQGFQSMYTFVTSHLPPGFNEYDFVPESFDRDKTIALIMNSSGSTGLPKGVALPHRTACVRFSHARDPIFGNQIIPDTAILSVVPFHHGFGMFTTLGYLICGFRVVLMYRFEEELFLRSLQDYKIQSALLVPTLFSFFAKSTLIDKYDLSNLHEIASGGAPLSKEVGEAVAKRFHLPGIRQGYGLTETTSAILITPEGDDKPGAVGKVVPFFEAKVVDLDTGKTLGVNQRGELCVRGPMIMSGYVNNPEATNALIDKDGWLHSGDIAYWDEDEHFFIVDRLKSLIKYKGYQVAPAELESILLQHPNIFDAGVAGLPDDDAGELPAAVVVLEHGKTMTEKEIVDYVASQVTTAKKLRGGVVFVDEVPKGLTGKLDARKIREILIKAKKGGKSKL

SMILES	composite z-score (Albumin (Bos taurus))	composite Z-score [1]	composite z-score [2]	composite z-score [3]	composite z-score [4]	composite z-score [5]	composite z-score [6]	composite z-score (Sam68 (KHDRBS1))	composite z-score [7]	composite z-score [8]	composite z-score [9]	composite z-score [10]	composite z-score [11]	composite z-score [12]	composite z-score [13]	composite z-score [14]	z-score [15]	composite z-score (Lefty1)	composite z-score [16]	z-score [17]
COc1ccc([Si](C)(C)[C@@H]2[C@@H](CC(=O)N(CCO)Cc3ccccc3)O[C@]3(C(=O)N(Cc4ccc(N5C(=O)c6cccc7cccc5c67)cc4)c4ccccc43)[C@H]2C)cc1	-0.806	0.267 (inactive)	0.0496	-0.126	0.283	1.12	0.284	0.956	0.307	1.12	2.39	0.65	0.369	0.674	0.552	0.943	-0.216	0.449	0.934	-0.389 (inactive)
COc1ccc([Si](C)(C)[C@H]2[C@H](CCO)O[C@@]3(C(=O)N(Cc4ccc(NC(=O)[C@H](C)O)cc4)c4ccccc43)[C@@H]2C)cc1	0.494	0.515 (inactive)	0.0643	-0.164	0.488	1.9	0.0861	1.32	0.101	0.897	1.4	1.23	0.382	0.68	0.728	0.634	-1.45	0.568	0.355	-0.234 (inactive)
O=C1C[C@]2(c3ccc([N+](=O)[O-])cc3)C(=O)N(C3CC3)c3cc(CO)ccc3[C@H]2N1C1CCCCC1	-0.806	0.127 (inactive)	-0.103	-0.172	-0.0953	0.792	0.835	0.0418	-0.308	0.55	-0.268	-0.115	0.0202	-0.408	-0.0193	0.173	-0.22	-0.0446	0.0523	0.277 (inactive)
C=CCNC(=O)[C@H]1[C@@H]2C(=O)O[C@@H](c3ccccc3)[C@@H](c3ccccc3)N2[C@@H](c2ccc(OCCO)cc2)[C@]12C(=O)Nc1ccc(C#CC3(O)CCCCCC3)cc12	0.483	0.238 (inactive)	0.257	0.0111	0.184	1.29	1.09	1.34	0.721	1.13	1.26	1.18	0.358	0.932	1.14	1.13	0.38	1.3	0.651	-1.96 (inactive)
CC(=O)OCC1C2CC[C@H]3C(OCc4ccc(F)cc4C(F)(F)F)OC[C@]4(C)[C@H]3C2=C(CN4C(=O)OC(C)(C)C)[C@H](C)C1COC(C)=O (stereo not given in full)	0.349	-0.342 (inactive)	0.16	0.117	0.807	0.826	0.95	0.0524	-1.86	1.12	1.14	-0.267	0.0527	0.783	-0.603	-1.66	1.71	-0.372	0.517	1.62 (inactive)
COC(=O)C(CC#Cc1ccc2c(c1)[C@]1(C(=O)N2)[C@H](c2ccccc2OCCO)N2[C@H](c3ccccc3)[C@H](c3ccccc3)OC(=O)[C@H]2[C@@H]1C(=O)N1CCc2cc(OC)c(OC)cc2C1)C(=O)OC	0.185	0.0296 (inactive)	0.172	-0.14	0.661	1.19	0.653	1.29	0.618	0.914	1.3	1.21	0.317	0.601	1.32	0.667	-0.668	0.896	0.28	-0.242 (inactive)
COC(=O)[C@@]1(Cc2ccc(OC)cc2)[C@H]2c3cc(C(=O)N4CCCC4)n(Cc4c(CO)[nH]cc(C)c4=O)c3C[C@H]2CN1C(=O)c1ccccc1	1.01	-0.438 (inactive)	0.0296	0.257	0.751	3.24	1.32	0.332	-0.184	0.393	1	1.24	0.502	0.91	-0.116	-0.0376	0.534	-0.116	0.723	0.835 (inactive)
CC(C)C(=C=CC[C@H](O)c1ccccc1OCCO)C[C@H](O)c1cc(Cl)cc(Cl)c1O	0.791	-0.275 (inactive)	0.141	-0.106	0.664	1.48	0.114	1.31	-0.114	1.14	-0.287	1.15	0.0701	0.866	1.09	0.285	0.686	1.27	1.16	-1.38 (inactive)
CC1CC/C=C\[C@H]2OC34C=CCN(C(C)(C)C)C(=O)[C@H]3N(CCCO)C(=O)[C@@H]4C2C(=O)O1 (stereo not given in full)	-1.53	0.398 (inactive)	-0.155	-0.164	0.916	0.386	0.71	-0.307	-0.286	-0.532	0.441	-0.137	-0.441	-0.735	-0.404	-0.685	0.0255	-0.842	-0.723	0.477 (inactive)
CCCCC(=C=CC[C@H](O)c1ccc(CO)o1)CCO	0.86	-0.334 (inactive)	-0.0544	-0.0404	0.54	0.143	-0.311	0.864	0.386	0.689	0.149	0.661	0.323	-0.884	0.986	0.662	0.164	0.738	0.0416	-0.783 (inactive)
CC(C)(C)N1CC=CC23O[C@@H]4C=CCOC(=O)[C@@H]4[C@H]2C(=O)N(CCO)[C@@H]3C1=O (stereo not given in full)	0.439	0.256 (inactive)	-0.446	-0.196	0.671	1.95	-0.719	-0.738	-2.63	-0.634	1.6	-0.539	-0.747	-2.09	-0.262	-1.36	0.257	-0.0106	-0.155	-0.387 (inactive)
COc1cc(C(O)C2C=CC3C(=O)N(c4ccccc4)C(=O)C3N2Nc2ccccc2)cc(OC)c1OC (stereo not given)	0.993	0.328 (inactive)	0.416	-0.0742	0.573	2.89	0.496	1.31	-0.872	1.15	1.04	1.21	0.655	1	1.14	-0.085	-0.193	-0.383	1.24	-0.171 (inactive)
CC(C)[Si](C#CCCc1ccccc1)(O[C@H](c1ccccc1)c1cn(Cc2ccccc2)nn1)C(C)C	0.246	0.546 (inactive)	0.073	-0.115	0.204	1.12	0.0218	1.02	0.721	0.949	0.269	1.09	0.104	0.642	0.709	0.368	0.26	0.919	0.782	0.898 (inactive)
COC(=O)[C@@]1(Cc2ccc(OC)cc2)[C@H]2c3cc(C(=O)N4CCCC4)n(CCn4cc([N+](=O)[O-])nc4C)c3C[C@H]2CN1C(=O)c1ccccc1	1.05	0.146 (inactive)	1.67	1	0.62	3.37	0.913	0.654	0.406	0.716	3.4	1.2	1.07	1	0.116	-0.322	1.33	-0.19	0.907	1.22 (inactive)
O=C1[C@@H]2[C@@H](CC(COc3ccccc3)=C([C@H](O)CCc3ccccc3)[C@@H]2CO)C(=O)N1Cc1ccccc1	0.574	0.356 (inactive)	0.15	-0.148	0.42	1.05	0.424	0.582	0.249	0.929	1.71	0.332	1.2	0.724	0.561	0.175	2.07	0.715	0.124	-0.172 (inactive)
COC(=O)[C@@]1(Cc2ccc(OC)cc2)[C@H]2c3cc(C(=O)N4CCCC4)n(Cc4ccc(Cl)c(C(F)(F)F)c4)c3C[C@H]2CN1C(=O)c1ccccc1	1.05	0.0685 (inactive)	0.322	0.162	0.696	3.2	1.16	1.29	-0.754	1.2	1.27	1.19	0.421	0.972	1.34	0.433	1.38	0.125	1.07	0.166 (inactive)
O=C(NCCN1CCOCC1)[C@@H]1c2ccccc2C(=O)N(Cc2ccccc2C(F)(F)F)[C@H]1c1ccc(CO)cc1	0.0089	-0.141 (inactive)	-0.425	-0.108	0.341	-0.0272	2.49	1.29	-0.93	0.0882	-1.48	0.0783	-0.331	-0.676	-0.2	-0.0425	2.63	-1.24	0.708	-0.676 (inactive)
